The source of these data is PubChem BioAssay (EPA / NIEHS).

Activity calls are given as the source filed them. The calls were made as follows: active = hit-call score of the fitted dose curve at least 0.9, where 1 is the maximum; inactive = score below 0.9.

The AC50 is the concentration giving half of the maximal activity seen.

Read-out in this experiment: Interleukin-1 alpha (IL1a), IL1A (gene 3552)
The experiment in a line: BSK_BE3C_IL1a: BioMAP Diversity Plus: BE3C Assay for Interleukin-1 alpha (IL1a) Biomarker Activity (AID 2283016). The note with it: primary human bronchial epithelial cells; actives raise or lower the signal. As for the experimental part: BSK_BE3C is a cell-based, multiplexed-readout assay that uses bronchial epithelial cell, a human lung primary cell, with measurements taken at 24 hours after chemical dosing in a 96-well plate.BSK_BE3C_IL1a is an assay component measured in the BSK_BE3C assay. It measures IL-1a antibody related to regulation of gene expression using ELISA technology.Data from the assay component BSK_BE3C_IL1a was analyzed into 1 assay endpoint. This assay endpoint, BSK_BE3C_IL1a, was analyzed with bidirectional fitting relative to DMSO as the negative control and baseline of activity. Using a type of binding reporter, gain or loss-of-signal activity can be used to understand changes in the signaling as they relate to the gene IL1A. Furthermore, this assay endpoint can be referred to as a primary readout, because this assay has produced multiple assay endpoints where this one serves a signaling function. To generalize the intended target to other relatable targets, this assay endpoint is annotated to the cytokine intended target family, where the subfamily is interleukins.
The levels of cell surface (or secreted, indicated by the prefix "s") biomarker endpoints were measured by ELISA. Overt cytotoxicity to cells in confluent adherent cultures (all systems other than the BT system) was assessed by measuring total protein levels using sulforhodamine B (SRB) staining in parallel cultures at the time of biomarker measurements, indicated as SRB endpoints. For proliferation assays for adherent cell types, individual cell types are cultured at sub-confluence and relative cell numbers quantified by SRB staining at time points optimized for each system (48 h: 3C and CASM3C systems; 72 h: BT and HDF3CGF systems; 96 h: SAg system). SRB was performed by staining cells with 0.1% SRB after fixation with 10% TCA and reading wells at 560 nm.Viability and proliferation of PBMC (T cells) was quantified by Alamar Blue reduction for the SAg and BT systems. For PBMC viability (referred to as PBMC Cytotoxicity within the assay endpoint names), cells were plated (75,000/well in a 96-well plate) and then chemical samples added for 1 h before addition of activators, SEB and TSST-1 (20 ng/mL final concentration each). Cells were incubated for 90 h. Then, Alamar Blue (20 uL/well) (Invitrogen, Cat DAL1100) was added for 6 h, and the plates were read with a fluorescence microplate reader at 546/580 nm (excitation/emission). For PBMC proliferation, cells were plated and activated as above but incubated for only 16 h prior to addition of Alamar Blue. Plates were read after 6 h.
For the compound `CCOC(=O)C(C)OC(=O)c1cc(Oc2ccc(C(F)(F)F)cc2Cl)ccc1[N+](=O)[O-]` (stereo not given), the result was inactive. The same measure, in the same setting: the entry for `CC(C)=CC1C(C(=O)OCc2coc(Cc3ccccc3)c2)C1(C)C` (stereo not given) is “inactive”; for `CNC(=O)Oc1cccc2ccccc12` it is “inactive”.

Take `Clc1cccc(C(Cl)(Cl)Cl)n1`: the outcome was inactive. `CC1(C)C(C(=O)OC(C#N)c2cccc(Oc3ccccc3)c2)C1(C)C` (stereo not given): the outcome was inactive.

Consider `CN=C=S`, for which the outcome was inactive. With `CN/C(=N\[N+](=O)[O-])NCc1cnc(Cl)s1`, the outcome was inactive.

`C=CCOC(=O)C(C)(C)OC(=O)c1cc(-n2c(=O)cc(C(F)(F)F)n(C)c2=O)ccc1Cl`: the result was inactive.

On to `COCC(C)N(C(=O)CCl)c1c(C)csc1C` (stereo not given), for which the outcome was inactive.

`O=c1n(Cl)c(=O)n(Cl)c(=O)n1Cl`: the outcome was inactive.

On to `CS(=O)(=O)c1cc(C(F)(F)F)ccc1C(=O)c1cnoc1C1CC1`, for which the result was inactive. On to `COc1cc(OC)nc(NC(=O)NS(=O)(=O)c2ncccc2OCC(F)(F)F)n1`, for which the result was inactive. Same read-out and setting: under `CC(C)N1C(=O)c2ccccc2NS1(=O)=O` stands “inactive”. Consider `COC(=O)NS(=O)(=O)c1ccc(N)cc1`, for which the result was inactive. On the same count and under the same terms, the entry for `CC(C)NC(=O)N1CC(=O)N(c2cc(Cl)cc(Cl)c2)C1=O` is “inactive”. On to `CC(C)N1C(=O)N(c2ccccc2)CSC1=NC(C)(C)C`, for which the result was inactive. Same read-out and setting: the entry for `CCOc1nc(F)cc2nc(S(=O)(=O)Nc3c(Cl)cccc3Cl)nn12` is “inactive”.

As to `CCOc1cc(C(C)(C)C)ccc1C1COC(c2c(F)cccc2F)=N1` (stereo not given), the outcome was inactive. Still for that read-out and setting: under `CCOc1nc(C(Cl)(Cl)Cl)ns1` stands “inactive”; under `COP(=S)(OC)SCn1nnc2ccccc2c1=O`, “inactive”.

As to `CNC(=O)N(C)c1nnc(C(C)(C)C)s1`, the outcome was inactive. On to `OC(c1ccc(Cl)cc1)(c1ccc(Cl)cc1)C(Cl)(Cl)Cl`, for which the AC50 was 15.1 µM (active).

Consider `COCC(=O)N(c1c(C)cccc1C)C(C)C(=O)OC` (stereo not given), for which the outcome was inactive.

Turning to `COC(=O)N(C(=O)N1CO[C@@]2(C(=O)OC)Cc3cc(Cl)ccc3C2=N1)c1ccc(OC(F)(F)F)cc1`, the result was inactive. On the same count and under the same terms, the entry for `N#Cc1c[nH]cc1-c1cccc2c1OC(F)(F)O2` is “inactive”; for `COP(=S)(OC)Oc1ccc([N+](=O)[O-])c(C)c1` it is “inactive”; for `Cc1cc(C)nc(Nc2ccccc2)n1` it is “inactive”. Same read-out and setting: under `O=C(O)c1c(Cl)ccc2cc(Cl)cnc12` stands “inactive”. On to `O=C1C2CC=CCC2C(=O)N1SC(Cl)(Cl)Cl` (stereo not given), for which the AC50 is 11.2 µM (active). Take `Cn1c(-c2ccccc2)cc(-c2ccccc2)[n+]1C`: the outcome was inactive. On the same count and under the same terms, under `COc1ccc(-c2ccccc2)cc1NNC(=O)OC(C)C` stands “inactive”. On the same count and under the same terms, the entry for `Cc1nc(N(C)C)nc(OC(=O)N(C)C)c1C` is “inactive”; for `CCC(C)n1c(=O)[nH]c(C)c(Br)c1=O` (stereo not given) it is “inactive”.

As for `Cc1ccc(N=CN(C)C=Nc2ccc(C)cc2C)c(C)c1`, the AC50 is 35.1 µM (active).

As to `CC1(C)C(C=C(Cl)Cl)C1C(=O)OC(C#N)c1cccc(Oc2ccccc2)c1` (stereo not given), the outcome was inactive. Turning to `Cc1cnc(C2=NC(C)(C(C)C)C(=O)N2)c(C(=O)O)c1` (stereo not given), the result was inactive.

In the case of `CC1(C)CCC(=Cc2ccc(Cl)cc2)C1(O)Cn1cncn1` (stereo not given), the outcome was inactive. With `CCN(CC)C(=O)C(C)Oc1cccc2ccccc12` (stereo not given), the result was inactive. Same read-out and setting: under `COC(=O)c1c(C(F)F)nc(C(F)(F)F)c(C2=NCCS2)c1CC(C)C` stands “inactive”; under `CCOP(=O)(OCC)Oc1nc(Cl)c(Cl)cc1Cl`, “inactive”.
